# Test results reported in publication PMC8384837, “Expanding the binding specificity for RNA recognition by a PUF domain”.
# Assays:
# Experiment in all cases: yeast three-hybrid, YBZ-1, SC-Leu-His + 0.5 mM 3-AT, 4 days
# Settings in all cases: tags: N-Gal4 AD-HA kept; label: inside an RPR1-promoter hybrid RNA with tandem MS2 sites; ssRNA
# PUM1 PUF domain R5-KAN = PUM1 PUF domain R5-KAN (Homo sapiens, UniProt Q14671 828-1176, C1007K;R1008A;Q1011N)
# Method in brief: (§1)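 A centromeric plasmid in strain YBZ-1 co-expressed Pumilio-1 PUF domain libraries, randomized at the three base-contacting residues of each repeat, with matching RNA elements; the strain carries a LexA–MS2 coat fusion and a HIS3 reporter. After four days on SC-Leu (input) or SC-Leu-His + 0.5 mM 3-AT (selection), the repeat regions were PCR-amplified and Illumina-sequenced. The interaction score is the log change in variant frequency from input to selection, using log2 and a pseudocount of 1 where absent.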
# PUM1 PUF domain R5-RAS = PUM1 PUF domain R5-RAS (Homo sapiens, UniProt Q14671 828-1176, C1007R;R1008A;Q1011S)
# Sequence of PUM1 PUF domain R5-RAS (Q14671 828-1176 C1007R/R1008A/Q1011S): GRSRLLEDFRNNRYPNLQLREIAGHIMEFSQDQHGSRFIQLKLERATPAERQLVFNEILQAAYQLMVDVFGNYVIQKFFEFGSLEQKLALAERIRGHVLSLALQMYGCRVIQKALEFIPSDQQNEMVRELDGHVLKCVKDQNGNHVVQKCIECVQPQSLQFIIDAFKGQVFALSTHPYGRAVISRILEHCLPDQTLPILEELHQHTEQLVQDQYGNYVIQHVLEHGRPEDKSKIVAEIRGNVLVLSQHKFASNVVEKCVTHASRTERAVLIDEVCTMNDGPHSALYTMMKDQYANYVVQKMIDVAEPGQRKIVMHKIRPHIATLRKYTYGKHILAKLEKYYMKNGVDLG
# Method in brief: as §1
# PUM1 PUF domain R5-RRT = PUM1 PUF domain R5-RRT (Homo sapiens, UniProt Q14671 828-1176, C1007R;Q1011T)
# Sequence of PUM1 PUF domain R5-RRT (Q14671 828-1176 C1007R/Q1011T): as the sequence (Q14671 828-1176 C1007R/R1008A/Q1011S) above, with A181R, S184T counted along it
# Method in brief: as §1
# PUM1 PUF domain R4-GPR = PUM1 PUF domain R4-GPR (Homo sapiens, UniProt Q14671 828-1176, N971G;H972P;Q975R)
# Method in brief: as §1
# PUM1 PUF domain R4-PHG = PUM1 PUF domain R4-PHG (Homo sapiens, UniProt Q14671 828-1176, N971P;Q975G)
# Sequence of PUM1 PUF domain R4-PHG (Q14671 828-1176 N971P/Q975G): as the sequence (Q14671 828-1176 C1007R/R1008A/Q1011S) above, with N144P, Q148G, R180C, A181R, S184Q counted along it
# Method in brief: as §1
# PUM1 PUF domain R4-DFG = PUM1 PUF domain R4-DFG (Homo sapiens, UniProt Q14671 828-1176, N971D;H972F;Q975G)
# Method in brief: as §1
# PUM1 PUF domain R2-RQC = PUM1 PUF domain R2-RQC (Homo sapiens, UniProt Q14671 828-1176, N899R;Y900Q;Q903C)
# Sequence of PUM1 PUF domain R2-RQC (Q14671 828-1176 N899R/Y900Q/Q903C): as the sequence (Q14671 828-1176 C1007R/R1008A/Q1011S) above, with N72R, Y73Q, Q76C, R180C, A181R, S184Q counted along it
# Method in brief: as §1
# PUM1 PUF domain R3-LSG = PUM1 PUF domain R3-LSG (Homo sapiens, UniProt Q14671 828-1176, C935L;R936S;Q939G)
# Sequence of PUM1 PUF domain R3-LSG (Q14671 828-1176 C935L/R936S/Q939G): as the sequence (Q14671 828-1176 C1007R/R1008A/Q1011S) above, with C108L, R109S, Q112G, R180C, A181R, S184Q counted along it
# Method in brief: as §1
# PUM1 PUF domain R3-SPT = PUM1 PUF domain R3-SPT (Homo sapiens, UniProt Q14671 828-1176, C935S;R936P;Q939T)
# Method in brief: as §1
# PUM1 PUF domain R3-LST = PUM1 PUF domain R3-LST (Homo sapiens, UniProt Q14671 828-1176, C935L;R936S;Q939T)
# Sequence of PUM1 PUF domain R3-LST (Q14671 828-1176 C935L/R936S/Q939T): as the sequence (Q14671 828-1176 C1007R/R1008A/Q1011S) above, with C108L, R109S, Q112T, R180C, A181R, S184Q counted along it
# Method in brief: as §1
# PUM1 PUF domain R3-RIA = PUM1 PUF domain R3-RIA (Homo sapiens, UniProt Q14671 828-1176, C935R;R936I;Q939A)
# Sequence of PUM1 PUF domain R3-RIA (Q14671 828-1176 C935R/R936I/Q939A): as the sequence (Q14671 828-1176 C1007R/R1008A/Q1011S) above, with C108R, R109I, Q112A, R180C, A181R, S184Q counted along it
# Method in brief: as §1
# PUM1 PUF domain R3-IWR = PUM1 PUF domain R3-IWR (Homo sapiens, UniProt Q14671 828-1176, C935I;R936W;Q939R)
# Sequence of PUM1 PUF domain R3-IWR (Q14671 828-1176 C935I/R936W/Q939R): as the sequence (Q14671 828-1176 C1007R/R1008A/Q1011S) above, with C108I, R109W, Q112R, R180C, A181R, S184Q counted along it
# Method in brief: as §1
# PUM1 PUF domain R8-NWF = PUM1 PUF domain R8-NWF (Homo sapiens, UniProt Q14671 828-1176, Y1123W;Q1126F)
# Sequence of PUM1 PUF domain R8-NWF (Q14671 828-1176 Y1123W/Q1126F): as the sequence (Q14671 828-1176 C1007R/R1008A/Q1011S) above, with R180C, A181R, S184Q, Y296W, Q299F counted along it
# Method in brief: as §1
# PUM1 PUF domain R8-SYK = PUM1 PUF domain R8-SYK (Homo sapiens, UniProt Q14671 828-1176, N1122S;Q1126K)
# Sequence of PUM1 PUF domain R8-SYK (Q14671 828-1176 N1122S/Q1126K): as the sequence (Q14671 828-1176 C1007R/R1008A/Q1011S) above, with R180C, A181R, S184Q, N295S, Q299K counted along it
# Method in brief: as §1
# PUM1 PUF domain R8-KHN = PUM1 PUF domain R8-KHN (Homo sapiens, UniProt Q14671 828-1176, N1122K;Y1123H;Q1126N)
# Sequence of PUM1 PUF domain R8-KHN (Q14671 828-1176 N1122K/Y1123H/Q1126N): as the sequence (Q14671 828-1176 C1007R/R1008A/Q1011S) above, with R180C, A181R, S184Q, N295K, Y296H, Q299N counted along it
# Method in brief: as §1
# PUM1 PUF domain R8-PWQ = PUM1 PUF domain R8-PWQ (Homo sapiens, UniProt Q14671 828-1176, N1122P;Y1123W)
# Method in brief: as §1
# PUM1 PUF domain R6-VWV = target: T1, PUM1 PUF domain R6-VWV (Homo sapiens, UniProt Q14671 828-1176, N1043V;Y1044W;Q1047V)
# T1 sequence: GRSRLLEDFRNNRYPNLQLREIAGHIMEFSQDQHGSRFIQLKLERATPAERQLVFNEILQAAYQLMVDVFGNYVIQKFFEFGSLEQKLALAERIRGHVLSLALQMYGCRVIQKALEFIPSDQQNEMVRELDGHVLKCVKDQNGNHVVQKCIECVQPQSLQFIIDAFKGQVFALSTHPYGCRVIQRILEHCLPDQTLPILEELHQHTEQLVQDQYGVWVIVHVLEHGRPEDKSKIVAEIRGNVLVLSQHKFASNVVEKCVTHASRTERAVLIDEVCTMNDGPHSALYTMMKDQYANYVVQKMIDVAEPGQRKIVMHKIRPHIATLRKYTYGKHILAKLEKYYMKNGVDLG
# Method in brief: as §1
# PUM1 PUF domain R4-NQQ = PUM1 PUF domain R4-NQQ (Homo sapiens, UniProt Q14671 828-1176, H972Q)
# Method in brief: as §1
# PUM1 PUF domain R7-VSR = PUM1 PUF domain R7-VSR (Homo sapiens, UniProt Q14671 828-1176, S1079V;N1080S;E1083R)
# Method in brief: as §1
# PUM1 PUF domain R1-KKS = PUM1 PUF domain R1-KKS (Homo sapiens, UniProt Q14671 828-1176, S863K;R864K;Q867S)
# Sequence of PUM1 PUF domain R1-KKS (Q14671 828-1176 S863K/R864K/Q867S): as the sequence (Q14671 828-1176 C1007R/R1008A/Q1011S) above, with S36K, R37K, Q40S, R180C, A181R, S184Q counted along it
# Method in brief: as §1
# Sequence of PUM1 PUF domain R5-KAN (Q14671 828-1176 C1007K/R1008A/Q1011N): as the sequence (Q14671 828-1176 C1007R/R1008A/Q1011S) above, with R180K, S184N counted along it
sequence,measurement,setting,value
GGCUAGAACUAGUGGAUCCCCCGGCGCCCGGCGGCUCGAGCCCGGGUAAGUGUCAAUAGUCUGCAUGCCGCCGGGCGCCAUGCCUGCAGGUCGACUCUAGAAAACAUG,binding signal,PUM1 PUF domain R5-KAN,5.42 log2 enrichment (interaction score)
same,binding signal,PUM1 PUF domain R5-RAS,3.03 log2 enrichment (interaction score)
same,binding signal,PUM1 PUF domain R5-RRT,4.59 log2 enrichment (interaction score)
GGCUAGAACUAGUGGAUCCCCCGGCGCCCGGCGGCUCGAGCCCGGGUAAGUGUACAUAGUCUGCAUGCCGCCGGGCGCCAUGCCUGCAGGUCGACUCUAGAAAACAUG,binding signal,PUM1 PUF domain R4-GPR,2.58 log2 enrichment (interaction score)
same,binding signal,PUM1 PUF domain R4-PHG,4.15 log2 enrichment (interaction score)
same,binding signal,PUM1 PUF domain R4-DFG,2.96 log2 enrichment (interaction score)
GGCUAGAACUAGUGGAUCCCCCGGCGCCCGGCGGCUCGAGCCCGGGUAAGUGUAAAGAGUCUGCAUGCCGCCGGGCGCCAUGCCUGCAGGUCGACUCUAGAAAACAUG,binding signal,PUM1 PUF domain R2-RQC,4.25 log2 enrichment (interaction score)
GGCUAGAACUAGUGGAUCCCCCGGCGCCCGGCGGCUCGAGCCCGGGUAAGUGUAAUUAGUCUGCAUGCCGCCGGGCGCCAUGCCUGCAGGUCGACUCUAGAAAACAUG,binding signal,PUM1 PUF domain R3-LSG,1.48 log2 enrichment (interaction score)
same,binding signal,PUM1 PUF domain R3-SPT,1.18 log2 enrichment (interaction score)
same,binding signal,PUM1 PUF domain R3-LST,2.71 log2 enrichment (interaction score)
same,binding signal,PUM1 PUF domain R3-RIA,3.43 log2 enrichment (interaction score)
same,binding signal,PUM1 PUF domain R3-IWR,3.7 log2 enrichment (interaction score)
GGCUAGAACUAGUGGAUCCCCCGGCGCCCGGCGGCUCGAGCCCGGGUAAGCGUAAAUAGUCUGCAUGCCGCCGGGCGCCAUGCCUGCAGGUCGACUCUAGAAAACAUG,binding signal,PUM1 PUF domain R8-NWF,2.16 log2 enrichment (interaction score)
same,binding signal,PUM1 PUF domain R8-SYK,4.29 log2 enrichment (interaction score)
same,binding signal,PUM1 PUF domain R8-KHN,5.43 log2 enrichment (interaction score)
GGCUAGAACUAGUGGAUCCCCCGGCGCCCGGCGGCUCGAGCCCGGGUAAGUGUAAAUAGUCUGCAUGCCGCCGGGCGCCAUGCCUGCAGGUCGACUCUAGAAAACAUG,binding signal,PUM1 PUF domain R8-PWQ,3.79 log2 enrichment (interaction score)
same,binding signal,PUM1 PUF domain R4-PHG,4.7 log2 enrichment (interaction score)
same,binding signal,PUM1 PUF domain R6-VWV,1.13 log2 enrichment (interaction score)
same,binding signal,PUM1 PUF domain R4-DFG,5.83 log2 enrichment (interaction score)
same,binding signal,PUM1 PUF domain R3-SPT,2.13 log2 enrichment (interaction score)
same,binding signal,PUM1 PUF domain R8-KHN,2.21 log2 enrichment (interaction score)
same,binding signal,PUM1 PUF domain R5-RRT,0.94 log2 enrichment (interaction score)
same,binding signal,PUM1 PUF domain R3-IWR,3.61 log2 enrichment (interaction score)
GGCUAGAACUAGUGGAUCCCCCGGCGCCCGGCGGCUCGAGCCCGGGUAAGUGUGAAUAGUCUGCAUGCCGCCGGGCGCCAUGCCUGCAGGUCGACUCUAGAAAACAUG,binding signal,PUM1 PUF domain R5-RRT,1.02 log2 enrichment (interaction score)
GGCUAGAACUAGUGGAUCCCCCGGCGCCCGGCGGCUCGAGCCCGGGUAAGGGUAAAUAGUCUGCAUGCCGCCGGGCGCCAUGCCUGCAGGUCGACUCUAGAAAACAUG,binding signal,PUM1 PUF domain R8-KHN,2.46 log2 enrichment (interaction score)
GGCUAGAACUAGUGGAUCCCCCGGCGCCCGGCGGCUCGAGCCCGGGUAAGUGUUAAUAGUCUGCAUGCCGCCGGGCGCCAUGCCUGCAGGUCGACUCUAGAAAACAUG,binding signal,PUM1 PUF domain R5-RAS,3.24 log2 enrichment (interaction score)
GGCUAGAACUAGUGGAUCCCCCGGCGCCCGGCGGCUCGAGCCCGGGUAAGUGUAUAUAGUCUGCAUGCCGCCGGGCGCCAUGCCUGCAGGUCGACUCUAGAAAACAUG,binding signal,PUM1 PUF domain R4-GPR,0.87 log2 enrichment (interaction score)
same,binding signal,PUM1 PUF domain R4-PHG,4.99 log2 enrichment (interaction score)
same,binding signal,PUM1 PUF domain R4-NQQ,2.71 log2 enrichment (interaction score)
GGCUAGAACUAGUGGAUCCCCCGGCGCCCGGCGGCUCGAGCCCGGGUAAGUUUAAAUAGUCUGCAUGCCGCCGGGCGCCAUGCCUGCAGGUCGACUCUAGAAAACAUG,binding signal,PUM1 PUF domain R7-VSR,3.33 log2 enrichment (interaction score)
GGCUAGAACUAGUGGAUCCCCCGGCGCCCGGCGGCUCGAGCCCGGGUAAGUGUAAGUAGUCUGCAUGCCGCCGGGCGCCAUGCCUGCAGGUCGACUCUAGAAAACAUG,binding signal,PUM1 PUF domain R3-LSG,2.82 log2 enrichment (interaction score)
same,binding signal,PUM1 PUF domain R3-LST,3.44 log2 enrichment (interaction score)
same,binding signal,PUM1 PUF domain R3-IWR,4.57 log2 enrichment (interaction score)
GGCUAGAACUAGUGGAUCCCCCGGCGCCCGGCGGCUCGAGCCCGGGUAAGUGAAAAUAGUCUGCAUGCCGCCGGGCGCCAUGCCUGCAGGUCGACUCUAGAAAACAUG,binding signal,PUM1 PUF domain R6-VWV,4.54 log2 enrichment (interaction score)
GGCUAGAACUAGUGGAUCCCCCGGCGCCCGGCGGCUCGAGCCCGGGUAAGUGUAAAUUGUCUGCAUGCCGCCGGGCGCCAUGCCUGCAGGUCGACUCUAGAAAACAUG,binding signal,PUM1 PUF domain R1-KKS,5.1 log2 enrichment (interaction score)
